# Only a selection was taken, and the strongest signals are over-represented in it overall.
# B1: GS7807F-bth-514-18-514 (Bacteroides thetaiotaomicron) (protein)
# chain: AGSCTGNFEEYNTNQFQIHEADPSTLMKSMIETIVNIQQNDSQMMDQMVGQLGGYLTCANVWSGTNFGTFNQSDAWNAGPWNTNFEKIYGNFFQIQEATNESGHYYAFARMIRAITMLRVADCYGPMPYSQVKKGNFYVAYDTEEQVYKNIMEDFASAANVLYNYYKDTNGNAPLASNDPVFSGNYANWARLANSMRLRVAIRISTAYPEMAKENAEAAASHEAGLIEANNDNAMMDCGSQTNPYQLAAVSWGDLRVNANIVDYMNGYGDPRMSKYFNHSTFTGHTQEYVGMRSGEDGFAKSDVAGYSIPAITGTSKLLVFCAAETAFLRAEGKLKNWSVGNKSAKEYYEEGIKLSMEQYGTTMPDNYLTNTEKPTVSHNNDPRGHAYTISNTVAVAWNDNNEEENLQRIITQKWIANYPLGLEAWAEYRRTGYPELYPCIDNLSPSGVDSKRGMRRLRFPYTEVQNNHSNYQQGVSYLKNGGPDNEATDLSWGKTN
# Key:
# Assay in all cases: glycan array binding signal (z-score within array); higher = stronger binding
# Conditions in all cases: glycan notation: IUPAC condensed, linker removed
# [1] = target: Fuc(a1-2)Gal(b1-3)GalNAc(b1-3)Gal(a1-4)Gal(b1-4)Glc
# Outline: (§1)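 The binding signal is a Z-score computed within each array and averaged over linkers. Arrays of the same protein sequence at different concentrations or buffers were also averaged together. Data originate from 3228 arrays in the Consortium for Functional Glycomics database, kept only where the protein sequence was available.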
# [2] = target: Fuc(a1-2)Gal(b1-3)GlcNAc(b1-3)[Gal(b1-4)GlcNAc(b1-6)]Gal(b1-4)Glc
# Outline: as §1
# [3] = target: Fuc(a1-2)Gal(b1-4)GlcNAc(b1-2)Man
# Outline: as §1
# [4] = target: Fuc(a1-2)Gal(b1-4)[Fuc(a1-3)]GlcNAc(b1-2)[Fuc(a1-2)Gal(b1-4)[Fuc(a1-3)]GlcNAc(b1-4)]Man(a1-3)[Fuc(a1-2)Gal(b1-4)[Fuc(a1-3)]GlcNAc(b1-2)Man(a1-6)]Man(b1-4)GlcNAc(b1-4)GlcNAc
# Outline: as §1
# [5] = target: Fuc(a1-2)Gal(b1-4)[Fuc(a1-3)]GlcNAc(b1-3)[Neu5Ac(a2-6)Gal(b1-4)GlcNAc(b1-6)]Gal(b1-4)Glc
# Outline: as §1
# [6] = target: Fuc(a1-2)Gal6S(b1-3)GlcNAc6S
# Outline: as §1
# [7] = target: Fuc(a1-2)[Gal(a1-3)]Gal(b1-3)GlcNAc(b1-2)Man(a1-3)[Fuc(a1-2)[Gal(a1-3)]Gal(b1-3)GlcNAc(b1-2)Man(a1-6)]Man(b1-4)GlcNAc(b1-4)GlcNAc
# Outline: as §1
# [8] = target: Fuc(a1-2)[Gal(a1-3)]Gal(b1-4)GlcNAc(b1-2)Man
# Outline: as §1
# [9] = target: Fuc(a1-2)[GalNAc(a1-3)]Gal(b1-3)GlcNAc(b1-6)GalNAc
# Outline: as §1
# [10] = target: Fuc(a1-2)[GalNAc(b1-3)]Gal
# Outline: as §1
# [11] = target: Fuc(a1-3)[Gal(b1-4)]GlcNAc(b1-2)Man
# Outline: as §1
# [12] = target: Fuc(a1-3)[Gal(b1-4)]GlcNAc(b1-6)GalNAc
# Outline: as §1
# Gal(a1-2)Gal = target: Gal(a1-2)Gal
# Outline: as §1
# Gal(a1-3)Gal(b1-3)GlcNAc = target: Gal(a1-3)Gal(b1-3)GlcNAc
# Outline: as §1
# Gal(a1-4)Gal(b1-4)GlcNAc = target: Gal(a1-4)Gal(b1-4)GlcNAc
# Outline: as §1
# [13] = target: Gal(b1-3)GalNAc(b1-4)Gal(b1-4)Glc
# Outline: as §1
# [14] = target: Gal(b1-3)GalNAc(b1-4)[Neu5Ac(a2-3)]Gal(b1-4)Glc
# Outline: as §1
# [15] = target: Gal(b1-3)GlcNAc(b1-2)Man(a1-3)[Gal(b1-3)GlcNAc(b1-2)Man(a1-6)]Man(b1-4)GlcNAc(b1-4)[Fuc(a1-6)]GlcNAc
# Outline: as §1
# [16] = target: Gal(b1-3)GlcNAc(b1-6)[Gal(b1-3)]GalNAc
# Outline: as §1
# Gal(b1-3)GlcNAc6S = target: Gal(b1-3)GlcNAc6S
# Outline: as §1
# [17] = target: Gal(b1-4)GlcNAc(b1-2)Man(a1-3)Man(b1-4)GlcNAc(b1-4)GlcNAc
# Outline: as §1
# [18] = target: Gal(b1-4)GlcNAc(b1-3)Gal(b1-4)GlcNAc(b1-3)Gal(b1-4)GlcNAc(b1-2)[Gal(b1-4)GlcNAc(b1-3)Gal(b1-4)GlcNAc(b1-3)Gal(b1-4)GlcNAc(b1-6)]Man(a1-6)[Gal(b1-4)GlcNAc(b1-3)Gal(b1-4)GlcNAc(b1-3)Gal(b1-4)GlcNAc(b1-2)Man(a1-3)]Man(b1-4)GlcNAc(b1-4)[Fuc(a1-6)]GlcNAc
# Outline: as §1
# [19] = target: Gal(b1-4)GlcNAc(b1-3)Gal(b1-4)GlcNAc(b1-3)Gal(b1-4)GlcNAc(b1-3)Gal(b1-4)GlcNAc(b1-3)Gal(b1-4)GlcNAc(b1-2)Man(a1-3)[Gal(b1-4)GlcNAc(b1-3)Gal(b1-4)GlcNAc(b1-3)Gal(b1-4)GlcNAc(b1-3)Gal(b1-4)GlcNAc(b1-3)Gal(b1-4)GlcNAc(b1-2)Man(a1-6)]Man(b1-4)GlcNAc(b1-4)GlcNAc
# Outline: as §1
# [20] = target: Gal(b1-4)GlcNAc(b1-3)Gal(b1-4)GlcNAc(b1-3)Gal(b1-4)GlcNAc(b1-3)Gal(b1-4)GlcNAc(b1-3)Gal(b1-4)GlcNAc(b1-3)Gal(b1-4)GlcNAc(b1-2)Man(a1-3)[Gal(b1-4)GlcNAc(b1-3)Gal(b1-4)GlcNAc(b1-3)Gal(b1-4)GlcNAc(b1-3)Gal(b1-4)GlcNAc(b1-3)Gal(b1-4)GlcNAc(b1-3)Gal(b1-4)GlcNAc(b1-2)Man(a1-6)]Man(b1-4)GlcNAc(b1-4)GlcNAc
# Outline: as §1
# [21] = target: Gal(b1-4)GlcNAc(b1-3)Gal(b1-4)GlcNAc(b1-3)[Gal(b1-4)GlcNAc(b1-3)Gal(b1-4)GlcNAc(b1-6)]GalNAc
# Outline: as §1
# [22] = target: Gal(b1-4)GlcNAc(b1-3)[Fuc(a1-3)GlcNAc(b1-6)]Gal(b1-4)Glc
# Outline: as §1
# [23] = target: Gal(b1-4)GlcNAc(b1-6)[Gal(b1-4)GlcNAc(b1-3)]GalNAc
# Outline: as §1
# Gal3S(b1-4)Glc = target: Gal3S(b1-4)Glc
# Outline: as §1
# [24] = target: Gal3S(b1-4)[Fuc(a1-3)]Glc6S
# Outline: as §1
# Gal6S(b1-4)GlcNAc = target: Gal6S(b1-4)GlcNAc
# Outline: as §1
# GalNAc(a1-3)GalNAc = target: GalNAc(a1-3)GalNAc
# Outline: as §1
# GalNAc(b1-4)GlcNAc6S = target: GalNAc(b1-4)GlcNAc6S
# Outline: as §1
# [25] = target: Glc(a1-6)Glc(a1-6)Glc(a1-6)Glc
# Outline: as §1
# [26] = target: GlcA3S(b1-3)Gal(b1-4)GlcNAc(b1-2)Man
# Outline: as §1
# [27] = target: GlcNAc(a1-4)Gal(b1-4)GlcNAc(b1-3)Gal(b1-4)Glc
# Outline: as §1
# [28] = target: GlcNAc(b1-2)[GlcNAc(b1-6)]Man(a1-6)[GlcNAc(b1-2)Man(a1-3)]Man(b1-4)GlcNAc(b1-4)GlcNAc
# Outline: as §1
# [29] = target: GlcNAc(b1-3)Gal(b1-4)GlcNAc(b1-3)Gal(b1-4)GlcNAc(b1-2)[GlcNAc(b1-3)Gal(b1-4)GlcNAc(b1-3)Gal(b1-4)GlcNAc(b1-6)]Man(a1-6)[GlcNAc(b1-3)Gal(b1-4)GlcNAc(b1-3)Gal(b1-4)GlcNAc(b1-2)Man(a1-3)]Man(b1-4)GlcNAc(b1-4)[Fuc(a1-6)]GlcNAc
# Outline: as §1
# [30] = target: GlcNAc(b1-3)Gal(b1-4)GlcNAc(b1-3)Gal(b1-4)GlcNAc(b1-3)Gal(b1-4)GlcNAc(b1-2)Man(a1-3)[GlcNAc(b1-3)Gal(b1-4)GlcNAc(b1-3)Gal(b1-4)GlcNAc(b1-3)Gal(b1-4)GlcNAc(b1-2)Man(a1-6)]Man(b1-4)GlcNAc(b1-4)[Fuc(a1-6)]GlcNAc
# Outline: as §1
# [31] = target: GlcNAc6S(b1-3)Gal(b1-4)GlcNAc
# Outline: as §1
# [32] = target: Neu5Ac(a2-3)Gal(b1-3)GlcNAc(b1-3)Gal(b1-3)GlcNAc
# Outline: as §1
# [33] = target: Neu5Ac(a2-3)Gal(b1-3)GlcNAc(b1-3)Gal(b1-4)GlcNAc
# Outline: as §1
# [34] = target: Neu5Ac(a2-3)Gal(b1-3)GlcNAc6S
# Outline: as §1
# [35] = target: Neu5Ac(a2-3)Gal(b1-3)[Fuc(a1-4)]GlcNAc(b1-3)Gal(b1-4)[Fuc(a1-3)]GlcNAc
# Outline: as §1
# [36] = target: Neu5Ac(a2-3)[GalNAc(b1-4)]Gal(b1-4)Glc
# Outline: as §1
# [37] = target: Neu5Ac(a2-6)Gal(b1-4)GlcNAc(b1-2)Man(a1-6)Man(b1-4)GlcNAc(b1-4)GlcNAc
# Outline: as §1
# [38] = target: Neu5Ac(a2-6)Gal(b1-4)GlcNAc(b1-2)Man(a1-6)[Gal(b1-4)GlcNAc(b1-2)Man(a1-3)]Man(b1-4)GlcNAc(b1-4)GlcNAc
# Outline: as §1
# [39] = target: Neu5Ac(a2-6)Gal(b1-4)GlcNAc(b1-2)[Neu5Ac(a2-6)Gal(b1-4)GlcNAc(b1-4)]Man(a1-3)[GlcNAc(b1-4)][Neu5Ac(a2-6)Gal(b1-4)GlcNAc(b1-2)[Neu5Ac(a2-6)Gal(b1-4)GlcNAc(b1-6)]Man(a1-6)]Man(b1-4)GlcNAc(b1-4)GlcNAc
# Outline: as §1
# [40] = target: Neu5Ac(a2-6)GalNAc(b1-4)GlcNAc
# Outline: as §1
# [41] = target: Neu5Ac(a2-8)Neu5Ac(a2-3)[GalNAc(b1-4)]Gal(b1-4)Glc
# Outline: as §1
# [42] = target: Neu5Ac(a2-8)Neu5Ac(a2-8)Neu5Ac(a2-3)Gal(b1-4)Glc
# Outline: as §1
# [43] = target: Neu5Gc(a2-3)Gal(b1-4)GlcNAc(b1-3)Gal(b1-4)GlcNAc(b1-2)Man(a1-3)[Neu5Gc(a2-3)Gal(b1-4)GlcNAc(b1-3)Gal(b1-4)GlcNAc(b1-2)Man(a1-6)]Man(b1-4)GlcNAc(b1-4)GlcNAc
# Outline: as §1
binder,measurement,setting,value
B1,glycan array binding signal (z-score),[1],-0.883
same,glycan array binding signal (z-score),[2],-0.372
same,glycan array binding signal (z-score),[3],-0.353
same,glycan array binding signal (z-score),[4],-0.286
same,glycan array binding signal (z-score),[5],-0.798
same,glycan array binding signal (z-score),[6],-0.358
same,glycan array binding signal (z-score),[7],0.454
same,glycan array binding signal (z-score),[8],-0.295
same,glycan array binding signal (z-score),[9],-0.854
same,glycan array binding signal (z-score),[10],3.2
same,glycan array binding signal (z-score),[11],-0.562
same,glycan array binding signal (z-score),[12],-0.328
same,glycan array binding signal (z-score),Gal(a1-2)Gal,-0.45
same,glycan array binding signal (z-score),Gal(a1-3)Gal(b1-3)GlcNAc,0.018
same,glycan array binding signal (z-score),Gal(a1-4)Gal(b1-4)GlcNAc,0.384
same,glycan array binding signal (z-score),[13],0.212
same,glycan array binding signal (z-score),[14],3.23
same,glycan array binding signal (z-score),[15],0.491
same,glycan array binding signal (z-score),[16],1.38
same,glycan array binding signal (z-score),Gal(b1-3)GlcNAc6S,2.12
same,glycan array binding signal (z-score),[17],0.202
same,glycan array binding signal (z-score),[18],3.25
same,glycan array binding signal (z-score),[19],4.26
same,glycan array binding signal (z-score),[20],3.26
same,glycan array binding signal (z-score),[21],3.96
same,glycan array binding signal (z-score),[22],1.53
same,glycan array binding signal (z-score),[23],0.25
same,glycan array binding signal (z-score),Gal3S(b1-4)Glc,0.164
same,glycan array binding signal (z-score),[24],3.48
same,glycan array binding signal (z-score),Gal6S(b1-4)GlcNAc,0.547
same,glycan array binding signal (z-score),GalNAc(a1-3)GalNAc,0.13
same,glycan array binding signal (z-score),GalNAc(b1-4)GlcNAc6S,0.521
same,glycan array binding signal (z-score),[25],-0.652
same,glycan array binding signal (z-score),[26],-0.771
same,glycan array binding signal (z-score),[27],-0.587
same,glycan array binding signal (z-score),[28],-0.73
same,glycan array binding signal (z-score),[29],0.581
same,glycan array binding signal (z-score),[30],3.26
same,glycan array binding signal (z-score),[31],1.06
same,glycan array binding signal (z-score),[32],-0.891
same,glycan array binding signal (z-score),[33],-0.842
same,glycan array binding signal (z-score),[34],-0.491
same,glycan array binding signal (z-score),[35],0.124
same,glycan array binding signal (z-score),[36],-0.409
same,glycan array binding signal (z-score),[37],3.88
same,glycan array binding signal (z-score),[38],3.49
same,glycan array binding signal (z-score),[39],0.039
same,glycan array binding signal (z-score),[40],-0.875
same,glycan array binding signal (z-score),[41],3.32
same,glycan array binding signal (z-score),[42],-0.82
same,glycan array binding signal (z-score),[43],-0.775

# From the supplement of paper PMC8728848
